# Among all 4,800 compounds or so, about 410 (8.5%) showed an effect of 50% or more. Only a selection was taken, and strong results are over-represented in it overall.
# Tested on: Plasmodium falciparum
# Experiment: Confirmatory screen in NF54 pLDH assay, in single point, at 2uM, 72h
# Type: functional, Erythrocyte
# Conditions: timepoint 72 hour
row,Compound,% Inhibition
1,Cc1ccccc1S(=O)(=O)NCc1nnc(C(=O)Nc2ccc(F)cc2F)s1,11%
2,O=S(=O)(c1ccccc1)N1CCN(S(=O)(=O)c2ccc(Cl)cc2)C1,11%
3,CCCN(CCC)CCN1C(=O)[C@@H]2C(C(=O)Nc3cc(Cl)cc(Cl)c3)[C@@H]3C=C[C@]2(O3)C1C(=O)NC1CCCCC1 (stereo partly drawn),50%
4,CCc1ccc(C(=O)N2CCCN(c3nc(C4CCOCC4)nc4c3cnn4-c3ccccc3)CC2)cc1,-7%
5,O=C1c2ccccc2C(=O)N1CCc1csc(Cn2cncn2)n1,10%
6,CCC(CC)C(=O)c1c[nH]c(C(N)=O)c1,-17%
7,CCn1ncc(C(=O)n2nc(C)cc2C)c1C,10%
8,c1ccc2c[n+](Cc3ccc4ccccc4n3)ccc2c1,47%
9,O=C1[C@H](c2cccnc2)N(CCCc2ccccc2)C(=O)CN1c1ccccc1,-15%
10,Cc1cc([C@H](Nc2ccccn2)c2ccccc2)c(NC(=O)c2ccccc2)s1,3%
11,COc1ccc(CNCCC2C(C)CN(C)C(C)C2Cc2ccccc2)cc1 (stereo not drawn),66%
12,Cc1cc(Cn2c(=O)n(Cc3ccccc3)c3ccncc32)on1,7%
13,CCc1nc2c(C(=O)N3CCOc4c(C)cc(C)cc43)ccnc2[nH]1,60%
14,Cc1nnc(CC(=O)NC2CC(OCc3ccccc3)C2(C)C)o1 (stereo not drawn),8%
15,CNc1nc(NCc2ccccc2)nc2ccccc12,91%
16,CC(C)n1nccc1NC(=O)c1c[nH]c2ccc(F)cc2c1=O,-4%
17,Cc1nn(C)c(NC(=O)CCc2c[nH]cn2)c1C,-7%
18,Cc1noc(Cl)c1CC(=O)N1CCCC(C)(C)CC1,20%
19,O=S(=O)(c1ccccc1F)C1CNC1,-18%
20,O=C1c2ccccc2C(c2ccc(NC(=O)c3cccc4ccccc34)cc2)(c2ccc(NC(=O)c3cccc4ccccc34)cc2)c2ccccc21,42%
21,Cc1ccc(-c2ccc(=O)n(CCC(=O)N3CCN(C4CCCCC4)CC3)n2)cc1,0%

row,Compound,% Inhibition
1,O=C(Cc1ccc(N(Cc2cccc(F)c2)C(=O)c2cccc(F)c2)cc1)NCCN1CCCCC1,29%
2,CCCCn1c(N)c(N(Cc2ccccc2OC)C(=O)c2ccoc2C)c(=O)[nH]c1=O,-22%
3,COc1ccccc1CN1COc2cc3c(cc2C1)OCO3,52%
4,Cc1cc(-n2c(C)cc(C(=O)Cn3c(C(F)(F)F)ccc(C(N)=O)c3=O)c2C)no1,23%
5,Cc1cc(NC(=O)[C@@H](c2ccccc2)N2CCCCC2=O)sn1,1%
6,CN(Cc1ccccc1)C(=O)C[C@H]1CCN(C(=O)NC2CCCC2)C1,2%
7,O=C(Cn1cnc2nc(N3CCCCC3)sc2c1=O)Nc1cc(Cl)cc(Cl)c1,1%
8,O=C(N[C@@H]1CN(Cc2ccccn2)CCC[C@H]1O)c1ccc(OCc2ccccc2)cc1,42%
9,OCC#Cc1ncc(C(F)(F)F)cc1Cl,-19%
10,O=C(NC1CCCNC1=O)NC1CCCC1c1ccc(Cl)cc1 (stereo not drawn),10%
11,Cc1cc(F)ccc1NC(=O)Cn1nc(C2CC2)c2c(C(F)F)cc(=O)[nH]c21,9%
12,CCOC(=O)C1CCN(C(=O)c2nc(-c3ccc(N4CCCC4)nc3)no2)CC1,12%
13,Cc1cc(NC(=O)[C@H](C)OC(=O)c2ccc3c(c2)OCC(=O)N3)on1,-19%
14,O=C(CN1C(=O)C[C@H](Cc2ccc(F)cc2)C1=O)N1CCNC1=O,9%
15,CCn1c(=O)c(N2CCC(C(=O)N3CCN(c4ccccc4F)CC3)CC2)nc2cccnc21,-9%
16,CCOC(=O)Oc1c(OC)cc(C(=O)Nc2ccc3c(c2)sc(=O)n3C)cc1OC,15%
17,Cc1ccc(-c2cc(C(=O)Nc3nnc(C(C)C)s3)no2)cc1F,16%
18,COc1cccc(Cn2c(=O)c3sccc3n(CC(=O)Nc3ccc4c(c3)OCO4)c2=O)c1,16%
19,c1ccc(-c2nnc3nc(N4CCOCC4)nc(N4CCOCC4)n23)cc1,6%
20,O=C(Nc1cc(-c2onc3c2CCCC3)cc(C(F)(F)F)c1)c1cncc(Br)c1,95%
21,O=C(NCC(N1CCOCC1)C(F)(F)F)C1CC12CCOC2 (stereo not drawn),14%

row,Compound,% Inhibition
1,CCOc1ccc2sc(NC(=O)Cn3cnc4nc(N5CCCCC5)sc4c3=O)nc2c1,-1%
2,COc1ccc(-c2noc(Cn3c(=O)c4ccccc4n(CC(=O)NCCc4ccc(OC)c(OC)c4)c3=O)n2)cc1,6%
3,CC[C@@]1(C)CCCN(C(=O)Cc2c(C)noc2Cl)C1,87%
4,COc1ccc(Nc2nnc(/C=C/c3ccccc3)c(=O)n2N)cc1,16%
5,CCn1cc(S(=O)(=O)N2CC(Oc3cccc(-c4nc(C)no4)c3)C2)cn1,7%
6,Cc1cccc2sc(N3CCC[C@H](CNS(N)(=O)=O)C3)nc12,9%
7,O=c1[nH]c(=O)n(Cc2cc(Cl)cc3c2OCOC3)cc1Cl,12%
8,C[C@H]1Cc2cc(C(=O)NCc3nc(C(F)(F)F)n[nH]3)ccc2O1,10%
9,Cc1cccc(Nc2nc(-c3cnc(N4CCN(C)CC4)nc3C)cc(=O)[nH]2)c1,4%
10,O=C(C[C@H]1CCN(S(=O)(=O)c2ccc(F)cc2F)C1)NCc1ccccc1,10%
11,Cc1ccc(S(=O)(=O)Cc2nc(-c3ccc(C(=O)Nc4c(C)cccc4C)cc3)oc2C)cc1,13%
12,COc1ccc(NC(=O)C2=Cc3cc(Cl)cc(OC)c3OC=C2)cc1,-1%
13,CNCCc1c(-c2ccccc2)[nH]n(-c2ccccc2)c1=O,69%
14,CCOC(=O)NC(c1ccccc1F)C1CCCCC1=O (stereo not drawn),1%
15,Cn1cc(NC(=O)Nc2cccc(OCC(F)F)n2)cn1,-7%
16,CC(=O)Nc1cccc(C#CCN2CCN(c3ccc(F)cc3)CC2)c1,13%
17,COc1ccccc1NC(=O)c1cnn2c3c(cnc12)CCCCC3,3%
18,Cn1c(-c2ccc(Cl)c(Cl)c2)c[n+](CC(=O)c2ccc(-c3ccccc3)cc2)c1N,9%
19,Cc1ccc(OCC(=O)Nc2cc(C)nn2-c2nc3c(cnn3-c3ccc(C)c(C)c3)c(=O)[nH]2)cc1,57%
20,CC(=O)Nc1cccc(NC(=O)Cn2c(=O)n(CCc3cccs3)c(=O)c3ccccc32)c1,10%
21,Clc1ccc(COc2ccc(Cl)cc2CNCCCn2ccnc2)c(Cl)c1,100%

# Reference: ChEMBL document CHEMBL4888484, “Replenishing the malaria drug discovery pipeline: Screening and hit evaluation of the MMV Hit Generation Library 1 (HGL1) against asexual blood stage Plasmodium falciparum ,using a nano luciferase reporter read-out” (2022)
